According to PubChem BioAssay AID463173 (ICCB-Longwood Screening Facility, Harvard Medical School, 2010):
About 1,700 (3.3%) of roughly 52,000 compounds were called active. Many of the other results were omitted from the sample, so actives are more common in it than they were. Unmarked numbers belong to inactive results. Rule as the data show it: active = survival mostly below about 52% (no sharp cut-off); inactive = mostly above about 56%.

test system: Wild type; assay: growth inhibition of S. aureus wild type versus tarO mutant, primary screen, teichoic acid synthesis inhibitors, RN4220, OD600 (AID 463173); settings: S. aureus RN4220 wild type/DeltatarO growth, OD600, 18 h, hits give low values, screened at 18.75 µg/mL (by protocol)

First: CCOc1ccc(NC(=O)c2ccc(F)c(S(=O)(=O)N(CC)Cc3ccccc3)c2)cc1
Second: CCOc1cccc(NC(=O)c2ccc(F)c(S(=O)(=O)N(CC)c3cccc(C)c3)c2)c1
The survival of the first is lower: 77% for the first, 82% for the second.

Compared with `Cc1ccc(C(=O)Nc2ccccc2)cc1S(=O)(=O)Nc1ccccc1`, `Cc1ccc(C(=O)Nc2ccc(C(=O)O)cc2)cc1S(=O)(=O)Nc1ccccc1` is higher in survival: 70% for the first, 73% for the second.

Compared with `CCN1CCN(C(c2ccccc2F)c2c(O)cc(C)n(CCOC)c2=O)CC1` (stereo unspecified), `CCN1CCN(C(c2ccccc2)c2c(O)cc(C)n(CCOC)c2=O)CC1` (stereo unspecified) is higher in survival: 45% for the first, 91% for the second.

First: Cc1ccc(NC(=O)Cn2c(=O)n(Cc3ccco3)c(=O)c3ccc(C(=O)NC4CCCC4)cc32)c(C)c1
Second: Cc1cccc(Oc2coc3cc(OCC(=O)NC4CCCCC4)ccc3c2=O)c1
The survival of the first is higher: 87% for the first, 80% for the second.

First: Cc1cccc(C(=O)NCC(c2ccc3c(c2)OCO3)N2CCN(c3ccccc3F)CC2)c1 (stereo unspecified)
Second: COc1ccc(C(=O)NCCn2cc(SCc3cccc(F)c3)c3ccccc32)cc1OC
The survival of the first is higher: 70% for the first, 68% for the second.

Compared with `Cc1ccc2nc(CSc3nnc(NC(=O)COc4ccccc4)s3)cc(=O)n2c1`, `Cc1ccc2nc(CSc3nnc(NC(=O)COc4ccccc4F)s3)cc(=O)n2c1` is higher in survival: 63% for the first, 81% for the second.

Compared with `CC(C)C(=O)Nc1nnc(SCc2cc(=O)n3ccccc3n2)s1`, `Cc1ccc2nc(CSc3nnc(NC(=O)CC(C)C)s3)cc(=O)n2c1` is lower in survival: 117% for the first, 60% for the second.

Going from `Cc1ccc(OCC(=O)Nc2nnc(SCc3cc(=O)n4cccc(C)c4n3)s2)cc1` to `Cc1cccn2c(=O)cc(CSc3nnc(NC(=O)COc4ccccc4)s3)nc12`, the survival rises from 64% to 71%.

Going from `CCCN1CCN(CCCNC(=O)c2cc3c(=O)n(CC)c4ccccc4c3s2)CC1` to `COCCn1c(C)cc(O)c(C(c2ccccc2)N2CCN(C)CC2)c1=O` (stereo unspecified), the survival rises from 85% to 87%.

Compared with `CC1CCN(CC(=O)N2CCN(c3ccccc3)CC2)CC1`, `CC(C)(C)OC(=O)N1CCC(c2c(C(=O)N3CCN(C(=O)c4ccco4)CC3)cnn2-c2cccc(Cl)c2)CC1` is lower in survival: 106% for the first, 95% for the second.

Going from `COc1ccc(-c2cn3nc(N4CCCC(C(=O)Nc5ccccc5OC)C4)sc3n2)cc1` (stereo unspecified) to `Cc1ccc2cccc(NC(=O)COc3ccccc3Cl)c2n1`, the survival falls from 135% to 134%.

Going from `CN(C)S(=O)(=O)c1ccc2c(c1)N(CC(=O)Nc1ccc(OC(F)(F)F)cc1)C(=O)CS2` to `Cc1cc(OCC(=O)Nc2ccc(C(=O)OC3CCCCC3)cc2)cc(C)c1Cl`, the survival falls from 71% to 52%.

First: COc1ccc(C(=O)NCCN=C2NS(=O)(=O)c3ccccc32)cc1
Second: COc1cccc(C(=O)c2cn(CC(=O)NCCc3ccccc3)c3nc(C)ccc3c2=O)c1
The survival of the first is higher: 108% for the first, 64% for the second.

First: O=C(NCCn1cc(SCc2ccc(C(F)(F)F)cc2)c2ccccc21)c1ccccc1F
Second: Cc1ccc(CSc2cn(CCNC(=O)c3cccs3)c3ccccc23)cc1
The survival of the first is lower: 35% for the first, 62% for the second.

First: COc1ccccc1C(=O)NCCn1cc(SCc2ccccc2Cl)c2ccccc21
Second: COc1ccc(C2C(C(N)=O)=C(C)Nc3nc(SCc4ccccc4Cl)nn32)cc1OC (stereo unspecified)
The survival of the first is lower: 28% for the first, 143% for the second.

First: Cc1nc2cc(C(F)(F)F)ccc2n1C1CCN(C(=O)C2CC2)CC1
Second: O=C(Nc1ccccc1)Nc1nnc(SCC(=O)N2CCCCC2)s1
The survival of the first is lower: 95% for the first, 131% for the second.

Compared with `Cn1ncc2c(NCc3ccc(Cl)cc3)ncnc21`, `CCc1ccccc1Nc1nc2ccccc2n2cnnc12` is higher in survival: 75% for the first, 147% for the second.

First: CCCC(=O)Nc1cccc(-c2nc3ncccc3o2)c1
Second: Cc1ccccc1OCC(=O)Nc1ccc(-c2nc3ncccc3o2)cc1
The survival of the first is higher: 88% for the first, 69% for the second.

Going from `O=C(COc1ccc(Cl)cc1Cl)Nc1ccc(C(=O)OC2CCCCC2)cc1` to `Cc1cccc(OCC(=O)Nc2ccc(Cl)c(-c3nc4ncccc4o3)c2)c1C`, the survival falls from 78% to 38%.

Compared with `CCC(C)c1ccc(OCC(=O)Nc2ccc(-c3nc4ncccc4o3)cc2)cc1` (stereo unspecified), `COc1ccc(OCC(=O)Nc2ccc(-c3nc4ncccc4o3)cc2)cc1` is higher in survival: 60% for the first, 119% for the second.

Going from `Cc1ccc(C(C)C)c(OCC(=O)Nc2ccc(-c3nc4ncccc4o3)cc2C)c1` to `COc1ccc(NC(=O)c2ccco2)cc1NC(=O)COc1cc(C)ccc1C(C)C`, the survival rises from 69% to 85%.

First: CCn1cc(C(=O)Nc2ccccc2)c(=O)c2ccc(C)nc21
Second: CC1=C(C(=O)Nc2ccccc2)C(c2ccc(O)cc2)n2nc(-c3ccc(Cl)cc3)nc2N1 (stereo unspecified)
The survival of the first is higher: 111% for the first, 82% for the second.

Going from `c1ccc(N(c2ccccc2)c2nc(-n3nnc4ccccc43)nc(-n3nnc4ccccc43)n2)cc1` to `Cc1ccc(C(C)C)c(OCC(=O)Nc2ccc3c(c2)nc(CCNC(=O)c2ccco2)n3C)c1`, the survival falls from 103% to 88%.

`Cc1ccc2cccc(NC(=O)COc3cc(C)c(Cl)c(C)c3)c2n1` gave a survival of 82%.

In the case of `Cc1ccc(C(=O)Nc2ccccc2)cc1S(=O)(=O)Nc1ccc(Br)cc1`, the survival is reported as 7% (active).
`CCN(c1ccccc1)S(=O)(=O)c1cc(C(=O)Nc2ccc(Br)cc2)ccc1F` was tested, and the survival was 1% (active).
In the case of `Cc1cccn2c(=O)cc(CSc3nnc(NC(=O)COc4ccc(F)cc4)s3)nc12`, the survival is reported as -4% (active).
`Cc1ccc(OCC(=O)Nc2nnc(SCc3cc(=O)n4cc(C)ccc4n3)s2)cc1` was tested, and the survival was 1% (active).
`Cc1ccc2nc(CSc3nnc(NC(=O)C(C)C)s3)cc(=O)n2c1` was tested, and the survival was -3% (active).
For `COCCn1c(C)cc(O)c(C(c2ccccc2)N2CCN(CCO)CC2)c1=O` (stereo unspecified), the survival was 0% (active).
For `COc1ccccc1C(=O)NCCn1cc(SCc2ccc(C)cc2)c2ccccc21`, the survival was 3% (active).
With `O=C(NCCn1cc(SCc2cccc(F)c2)c2ccccc21)c1cccc(C(F)(F)F)c1` the survival was 8% (active).
In the case of `Cc1ccc(C(C)C)c(OCC(=O)Nc2cccc(-c3nc4ncccc4o3)c2)c1`, the survival is reported as 2% (active).
With `CCC(C)c1ccc(OCC(=O)Nc2cccc(-c3nc4ncccc4o3)c2)cc1` (stereo unspecified) the survival was 6% (active).
With `Cc1ccc(C(C)C)c(OCC(=O)Nc2ccc(C(=O)OC3CCCCC3)cc2)c1` the survival was 6% (active).
In the case of `Cc1cc(C)c(OCC(=O)Nc2cccc(-c3nc4ncccc4o3)c2)c(Br)c1`, the survival is reported as 4% (active).
In the case of `CCC(C)c1ccc(OCC(=O)Nc2cccc3ccc(C)nc23)cc1` (stereo unspecified), the survival is reported as -12% (active).
`Cc1ccc(C(C)C)c(OCC(=O)Nc2cccc(NC(=O)c3ccco3)c2)c1` was tested, and the survival was 12% (active).
